Reference: PubChem BioAssay AID1159580 (chemical genetic matrix, 2015)
Out of some 5,500 compounds screened, about 2,000 (36%) were called active. Roughly 18% stayed inconclusive and do not appear here. The list shows a part of the results. Values without a mark were called inactive. No stated cut-off is given here; in the data, active means normalized growth mostly below about 0.91 (no sharp cut-off); inconclusive means no clear call, values can overlap the other calls; inactive means mostly above about 0.92.

Test: chemical genetic growth profiling, strain panel (AID 1159580);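 further: tested at 20 µM; growth read once vehicle control cultures reached saturation at 30 °C; 1 = growth at the plate median or of vehicle wells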
Settings: S. cerevisiae deletion strains, growth OD
[1] = locus YAL021C, strain ccr4, stronger effect = lower value
[2] = locus YAL026C, strain drs2, stronger effect = lower value
[3] = locus YAL030W, strain snc1, stronger effect = lower value
[4] = locus YBL061C, strain skt5, stronger effect = lower value
[5] = locus YBR009C, strain hhf1, stronger effect = lower value
[6] = locus YBR023C, strain chs3, stronger effect = lower value
[7] = locus YBR171W, strain sec66, stronger effect = lower value
[8] = locus YBR231C, strain swc5, stronger effect = lower value
[9] = locus YBR279W, strain paf1, stronger effect = lower value
[10] = locus YCL011C, strain gbp2, stronger effect = lower value
[11] = locus YCL016C, strain dcc1, stronger effect = lower value
[12] = locus YCL069W, strain vba3, stronger effect = lower value
[13] = locus YCR088W, strain abp1, stronger effect = lower value
[14] = locus YDL005C, strain med2, stronger effect = lower value
[15] = locus YDL040C, strain nat1, stronger effect = lower value
[16] = locus YDR001C, strain nth1, stronger effect = lower value
[17] = locus YDR069C, strain doa4, stronger effect = lower value
[18] = locus YDR137W, strain rgp1, stronger effect = lower value
[19] = locus YDR159W, strain sac3, stronger effect = lower value
[20] = locus YDR297W, strain sur2, stronger effect = lower value
[21] = locus YDR334W, strain swr1, stronger effect = lower value
[22] = locus YDR335W, strain msn5, stronger effect = lower value
[23] = locus YDR392W, strain spt3, stronger effect = lower value
[24] = locus YEL003W, strain gim4, stronger effect = lower value
[25] = locus YEL037C, strain rad23, stronger effect = lower value
[26] = locus YEL061C, strain CIN8 (second series), stronger effect = lower value
[27] = locus YER015W, strain faa2, stronger effect = lower value
[28] = locus YER016W, strain bim1, stronger effect = lower value
[29] = locus YER111C, strain swi4, stronger effect = lower value
[30] = locus YER155C, strain BEM2 (second series), stronger effect = lower value
[31] = locus YFR010W, strain ubp6, stronger effect = lower value
[32] = locus YGL167C, strain pmr1, stronger effect = lower value
[33] = locus YGL173C, strain kem1, stronger effect = lower value
[34] = locus YGL227W, strain vid30, stronger effect = lower value
[35] = locus YGL240W, strain doc1, stronger effect = lower value
[36] = locus YGL253W, strain hxk2, stronger effect = lower value
[37] = locus YHR013C, strain ard1, stronger effect = lower value
[38] = locus YHR027C, strain rpn1, stronger effect = lower value
[39] = locus YHR030C, strain SLT2, stronger effect = lower value
[40] = locus YHR079C, strain IRE1, stronger effect = lower value
[41] = locus YHR142W, strain chs7, stronger effect = lower value
[42] = locus YJL092W, strain hpr5, stronger effect = lower value
[43] = locus YJL095W, strain BCK1 (second series), stronger effect = lower value
[44] = locus YJL095W, strain BCK1, stronger effect = lower value
[45] = locus YJL115W, strain asf1, stronger effect = lower value
[46] = locus YJL129C, strain trk1, stronger effect = lower value
[47] = locus YJL154C, strain vps35, stronger effect = lower value
[48] = locus YJL164C, strain tpk1, stronger effect = lower value
[49] = locus YJL166W, strain qcr8, stronger effect = lower value
[50] = locus YJL187C, strain SWE1, stronger effect = lower value
[51] = locus YJR066W, strain TOR1, stronger effect = lower value
[52] = locus YKL160W, strain elf1, stronger effect = lower value
[53] = locus YKR026C, strain gcn3, stronger effect = lower value
[54] = locus YKR091W, strain srl3, stronger effect = lower value
[55] = locus YLL001W, strain dnm1, stronger effect = lower value
[56] = locus YLL026W, stronger effect = lower value
[57] = locus YLL041C, strain sdh2, stronger effect = lower value
[58] = locus YLR027C, strain aat2, stronger effect = lower value
[59] = locus YLR113W, strain HOG1, stronger effect = lower value
[60] = locus YLR221C, strain rsa3, stronger effect = lower value
[61] = locus YLR258W, strain gsy2, stronger effect = lower value
[62] = locus YLR262C, strain YPT6 (second series), stronger effect = lower value
[63] = locus YLR320W, strain mms22, stronger effect = lower value
[64] = locus YLR342W, strain FKS1, stronger effect = lower value
[65] = locus YLR357W, strain rsc2, stronger effect = lower value
[66] = locus YLR370C, strain arc18, stronger effect = lower value
[67] = locus YLR384C, strain iki3, stronger effect = lower value
[68] = locus YML120C, strain ndi1, stronger effect = lower value
[69] = locus YMR058W, strain fet3, stronger effect = lower value
[70] = locus YMR125W, strain sto1, stronger effect = lower value
[71] = locus YMR129W, stronger effect = lower value
[72] = locus YMR205C, strain PFK2, stronger effect = lower value
[73] = locus YMR231W, strain pep5, stronger effect = lower value
[74] = locus YNL071W, strain lat1, stronger effect = lower value
[75] = locus YNL183C, strain NPR1, stronger effect = lower value
[76] = locus YNL209W, strain ssb2, stronger effect = lower value
[77] = locus YNL248C, strain rpa49, stronger effect = lower value
[78] = locus YNL322C, strain KRE1 (second series), stronger effect = lower value
[79] = locus YNR049C, strain mso1, stronger effect = lower value
[80] = locus YOR001W, strain rrp6, stronger effect = lower value
[81] = locus YOR070C, strain gyp1, stronger effect = lower value
[82] = locus YOR080W, strain dia2, stronger effect = lower value
[83] = locus YOR083W, strain WHI5, stronger effect = lower value
[84] = locus YOR106W, strain vam3, stronger effect = lower value
[85] = locus YOR231W, strain MKK1, stronger effect = lower value
[86] = locus YOR265W, strain rbl2, stronger effect = lower value
[87] = locus YOR270C, strain vph1, stronger effect = lower value
[88] = locus YOR290C, strain snf2, stronger effect = lower value
[89] = locus YPL051W, strain arl3, stronger effect = lower value
[90] = locus YPL078C, strain atp4, stronger effect = lower value
[91] = locus YPL106C, strain sse1, stronger effect = lower value
[92] = locus YPL240C, strain hsp82, stronger effect = lower value
[93] = locus YPL256C, strain CLN2, stronger effect = lower value

CC(=O)/C(=C\c1ccccc1)CC(=O)O
normalized growth [1]: 1
normalized growth [2]: 0.995
normalized growth [3]: 1
normalized growth [4]: 1
normalized growth [5]: 0.986
normalized growth [6]: 1
normalized growth [7]: 0.992
normalized growth [8]: 0.982
normalized growth [9]: 0.999
normalized growth [10]: 0.988
normalized growth [11]: 0.991
normalized growth (locus YCL061C, strain MRC1, stronger effect = lower value): 0.994
normalized growth [12]: 0.997
normalized growth [13]: 0.998
normalized growth [14]: 0.998
normalized growth [15]: 0.985
normalized growth [16]: 0.992
normalized growth [17]: 0.982
normalized growth [18]: 1.01
normalized growth [19]: 0.97
normalized growth (locus YDR195W, strain ref2): 0.948
normalized growth [20]: 0.994
normalized growth [21]: 0.996
normalized growth [22]: 0.996
normalized growth [23]: 0.775
normalized growth [24]: 0.992
normalized growth [25]: 0.997
normalized growth [26]: 0.989
normalized growth [27]: 0.996
normalized growth [28]: 0.993
normalized growth [29]: 0.992
normalized growth [30]: 0.923
normalized growth [31]: 0.994
normalized growth [32]: 0.993
normalized growth [33]: 0.991
normalized growth [34]: 0.991
normalized growth [35]: 0.978
normalized growth [36]: 0.984
normalized growth [37]: 0.956
normalized growth [38]: 0.996
normalized growth [39]: 0.976
normalized growth [40]: 0.954
normalized growth [41]: 1.01
normalized growth [42]: 0.991
normalized growth [43]: 0.992
normalized growth [44]: 0.967
normalized growth [45]: 0.993
normalized growth [46]: 0.984
normalized growth [47]: 1
normalized growth [48]: 1
normalized growth [49]: 0.976
normalized growth [50]: 0.997
normalized growth [51]: 0.899
normalized growth [52]: 1.01
normalized growth [53]: 0.986
normalized growth [54]: 0.999
normalized growth [55]: 0.98
normalized growth [56]: 0.991
normalized growth [57]: 1
normalized growth [58]: 0.997
normalized growth [59]: 0.972
normalized growth [60]: 1
normalized growth [61]: 0.992
normalized growth [62]: 1.02
normalized growth [63]: 0.971
normalized growth [64]: 0.993
normalized growth [65]: 0.957
normalized growth [66]: 0.998
normalized growth [67]: 0.992
normalized growth [68]: 1.01
normalized growth [69]: 0.992
normalized growth [70]: 0.955
normalized growth [71]: 0.988
normalized growth [72]: 0.967
normalized growth [73]: 0.995
normalized growth [74]: 0.995
normalized growth [75]: 0.927
normalized growth [76]: 1
normalized growth [77]: 0.982
normalized growth [78]: 0.991
normalized growth [79]: 0.998
normalized growth [80]: 1
normalized growth [81]: 0.995
normalized growth [82]: 0.99
normalized growth [83]: 1.02
normalized growth [84]: 1.01
normalized growth [85]: 0.969
normalized growth [86]: 0.993
normalized growth [87]: 0.98
normalized growth [88]: 0.981
normalized growth [89]: 1.01
normalized growth [90]: 1.01
normalized growth [91]: 0.997
normalized growth [92]: 0.987
normalized growth [93]: 0.968

COc1cccc(/C=C/C(=O)O)c1C(C)C
normalized growth [1]: 0.952
normalized growth [2]: 0.983
normalized growth [3]: 0.978
normalized growth [4]: 0.973
normalized growth [5]: 1.01
normalized growth [6]: 0.973
normalized growth [7]: 0.969
normalized growth [8]: 0.976
normalized growth [9]: 0.995
normalized growth [10]: 0.999
normalized growth [11]: 0.982
normalized growth [12]: 0.982
normalized growth [13]: 0.977
normalized growth [14]: 0.96
normalized growth [15]: 0.988
normalized growth [16]: 0.983
normalized growth [17]: 0.97
normalized growth [18]: 0.992
normalized growth [19]: 0.917
normalized growth (locus YDR195W, strain ref2): 0.96
normalized growth [20]: 0.973
normalized growth [21]: 0.983
normalized growth [22]: 0.994
normalized growth [23]: 0.961
normalized growth [24]: 0.994
normalized growth [25]: 0.985
normalized growth [26]: 1
normalized growth [27]: 0.977
normalized growth [28]: 0.981
normalized growth [29]: 0.976
normalized growth [30]: 0.967
normalized growth [31]: 0.99
normalized growth [32]: 0.978
normalized growth [33]: 0.991
normalized growth [34]: 0.985
normalized growth [35]: 0.984
normalized growth [36]: 0.98
normalized growth [37]: 0.957
normalized growth [38]: 0.995
normalized growth [41]: 0.996
normalized growth [42]: 0.983
normalized growth [43]: 0.974
normalized growth [45]: 0.972
normalized growth [46]: 0.973
normalized growth [47]: 0.983
normalized growth [48]: 0.985
normalized growth [49]: 0.982
normalized growth [50]: 0.998
normalized growth [52]: 0.987
normalized growth [53]: 0.982
normalized growth [54]: 0.999
normalized growth [55]: 0.988
normalized growth [56]: 0.972
normalized growth [57]: 0.971
normalized growth [58]: 0.989
normalized growth [60]: 0.999
normalized growth [61]: 0.986
normalized growth [62]: 1.03
normalized growth [63]: 0.975
normalized growth [64]: 0.982
normalized growth [65]: 0.945
normalized growth [66]: 0.993
normalized growth [67]: 0.989
normalized growth [68]: 0.979
normalized growth [69]: 0.976
normalized growth [70]: 0.988
normalized growth [71]: 0.99
normalized growth [72]: 0.937
normalized growth [73]: 0.977
normalized growth [74]: 0.982
normalized growth [76]: 1.01
normalized growth [77]: 0.988
normalized growth [78]: 0.951
normalized growth [79]: 0.967
normalized growth [80]: 0.998
normalized growth [81]: 0.999
normalized growth [82]: 0.994
normalized growth [83]: 0.981
normalized growth [84]: 1.01
normalized growth [86]: 0.973
normalized growth [87]: 1.02
normalized growth [88]: 0.98
normalized growth [89]: 0.996
normalized growth [90]: 1.01
normalized growth [91]: 0.929
normalized growth [92]: 0.976

O=C(O)/C=C/c1ccccc1
normalized growth [39]: 0.834 (active)
normalized growth [40]: 0.838 (active)
normalized growth [44]: 0.862 (active)
normalized growth [51]: 0.801 (active)
normalized growth [59]: 0.722 (active)
normalized growth [75]: 0.786 (active)
normalized growth [85]: 0.823 (active)
normalized growth [93]: 0.742 (active)
